Screening results as filed in PubChem BioAssay.
Hits are enriched below; roughly 2.9% of the tested compounds scored in any of these assays.
PP1 counter: counter-screen for PP5 inhibitors: inhibitors of human PP1-alpha; AID 2235; inhibition, % at 6.7 µM; purified PP1alpha, OMFP fluorescence; 0.9% of 320,000 active; P62136;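 active means inhibition above the mean inhibition of all tested compounds plus 3 SD, computed separately for each screening campaign, cut at about 15% in these data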
Exocytosis inh: lytic granule exocytosis inhibition | inhibition, % at 10 µM | TALL-104 LAMP-1 surface exposure, flow cytometry; cells stimulated with thapsigargin and PMA | AID 651702 | 0.66% of 360,000 active;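 active means inhibition above about 55%, limit read from the data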
NadD inh: blocks S. aureus nicotinate mononucleotide adenylyltransferase; purified NadD enzyme, colorimetric absorbance read-out; inhibition, % at 20 µM; 0.78% of 360,000 active; AID 602399; in the data active means inhibition above about 26%
GRK2 aptamer HTS: blocks RNA aptamer binding to human GRK2; P25098; bead flow cytometry, FAM-aptamer displacement from GRK2; inhibition of aptamer binding, % at 10 µM; 0.59% of 330,000 active;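 active means inhibition of aptamer binding above 40%, roughly 3 SD of noise, on plates passing a quality check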;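 further: median bead fluorescence of bound FAM aptamer so fluorescent compounds give negative values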
Target sequence (P25098 whole entry, looked up): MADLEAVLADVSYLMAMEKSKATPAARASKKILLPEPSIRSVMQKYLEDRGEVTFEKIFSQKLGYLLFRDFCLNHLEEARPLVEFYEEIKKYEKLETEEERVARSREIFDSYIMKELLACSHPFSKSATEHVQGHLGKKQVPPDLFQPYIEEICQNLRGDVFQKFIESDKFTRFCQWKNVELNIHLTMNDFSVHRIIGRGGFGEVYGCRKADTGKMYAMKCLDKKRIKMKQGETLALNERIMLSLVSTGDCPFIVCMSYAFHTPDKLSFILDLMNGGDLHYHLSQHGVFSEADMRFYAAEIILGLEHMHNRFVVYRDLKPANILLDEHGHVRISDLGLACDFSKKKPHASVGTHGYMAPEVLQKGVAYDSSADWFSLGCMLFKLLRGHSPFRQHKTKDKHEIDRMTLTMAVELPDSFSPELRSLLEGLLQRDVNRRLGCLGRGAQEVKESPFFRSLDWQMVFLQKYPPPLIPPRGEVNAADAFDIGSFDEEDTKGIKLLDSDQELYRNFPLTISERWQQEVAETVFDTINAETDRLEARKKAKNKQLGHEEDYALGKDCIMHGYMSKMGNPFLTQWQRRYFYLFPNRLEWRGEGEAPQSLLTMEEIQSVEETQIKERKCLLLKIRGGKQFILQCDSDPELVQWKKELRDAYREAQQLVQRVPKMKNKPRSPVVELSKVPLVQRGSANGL
B2AR ag: agonists of human beta-2 adrenergic receptor inducing internalization. 0.43% of 340,000 active. response, % (concentration not given with the values). Am2.2-beta2AR cells, FAP receptor internalization, flow cytometry. AID 504454;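 active means response above a set limit, near 3 SD of response in nonfluorescent compounds, cut at about 42% in these data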
B2AR ag CP1: activates human beta-2 adrenergic receptor. shares compounds with B2AR ag. Am2.2-beta2AR cells, FAP surface receptor, flow cytometry; active compounds read low. percent response (surface receptor), % at 10 µM. 25% of 1,100 active. AID 540358;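 active means surface receptor percent response at or below 58%, roughly 3 SD from nonfluorescent compounds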
FAP fluor counter: counter-screen for beta-2AR agonists: fluorescence in Am2.2 cells; calls only at 10 µM; FAP fluorogen flow cytometry, fluorescence counterscreen; active compounds read low; shares compounds with B2AR ag; 1,100 tested, under 10 active;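 active means percent response below a set limit in fluorescence channel 1 and below 50% in channel 8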
An asterisk follows results filed as active; i = inactive; / = no result given.

SMILES	PP1 counter	Exocytosis inh	NadD inh	GRK2 aptamer HTS	B2AR ag	B2AR ag CP1	FAP fluor counter
CCCN(CC(=O)Nc1ccccc1OC)C(=O)CCC(=O)c1ccc(OCC)cc1	3	-10	-2	0	21	/	/
CCc1ccc(CNC(=O)C2CCCN(c3nn4c(=O)cc(C)nc4s3)C2)cc1 (centres undefined)	0	3	3	1	-4	/	/
CC1=N/C(=C\c2ccc([N+](=O)[O-])cc2)C(=O)N1c1ccc(F)cc1F	-1	16	0	1	5	/	/
Cc1cccc(C(=O)NC(=S)NNC(=O)COc2c(C)cccc2C)c1	4	-10	7	2	13	/	/
CC(C)C[C@H]1CNC(=S)N1C[C@H]1CCCN1C[C@H](Cc1ccccc1)N1C[C@H](CC(C)C)N(CCc2ccccc2)C1=S	/	21	11	/	/	/	/
Cc1cc(Nc2ccccc2)nn1C(=O)c1ccc(Br)cc1	2	-1	0	0	50*	121	i
COc1cc2c(cc1OC(C)=O)CCCCC2=O	/	-2	-6	/	-4	/	/
NS(=O)(=O)c1ccc(CCNC(=O)CCCOc2ccccc2)cc1	-2	-2	1	1	-7	/	/
Cc1ccc([N+](=O)[O-])cc1N=Nc1c(-c2ccc([N+](=O)[O-])cc2)[nH]n(C(N)=S)c1=O	/	11	53*	/	20	101	i
O=C(CN1C(=O)CCC1=O)Nc1nc(-c2nc3ccccc3s2)cs1	-2	-2	2	3	103*	9.2*	i
COc1ccccc1C(=O)Nc1ccc(S(=O)(=O)N2CCCCC2c2cccnc2)cc1 (centres undefined)	0	12	1	2	-16	133	i
CC(=O)Oc1c(Br)cc(N(C(C)=O)S(=O)(=O)c2ccccc2)c2ccccc12	1	52	19	4	60*	107	i
COc1ccc(C2C(C#N)=C(N)Oc3c2sc2nc(C)cc(C)c32)cc1 (centres undefined)	1	0	17	0	80*	43*	i
O=C(Nc1ccc(Cl)c(Cl)c1)C1CCCCC1	-2	13	-2	0	-16	/	/
CC1(C)Cc2c(c(N3CCCC3)nc3sc4c(N5CCN(CCO)CC5)ncnc4c23)CO1	2	1	-2	0	71*	46*	i
COc1cccc2sc3cc(C#CC4(O)CCCCC4)ccc3c(=O)c12	/	1	3	1	50*	98	i
O=C(NC1CCN(C(=O)Nc2ccccc2Cl)CC1)c1cccc(F)c1	2	0	6	0	-9	/	/
CNCCOc1ccccc1OC(C)C	1	-1	-1	0	13	/	/
CSc1ccc(C(=O)C2CCCN(Cc3cccn3-c3cccnc3)C2)cc1 (centres undefined)	2	-1	-5	0	70*	19*	i
CCOC(=O)[C@]12CCCC=C1N(Cc1cccc3ccccc13)C(=O)[C@H](CC(=O)NCCCCc1ccccc1)C2	/	5	0	/	/	/	/
Nc1ccc2sc(N)nc2c1	-2	-3	2	0	-4	/	/
Cc1ccc(CS(=O)(=O)c2nc3c(c(N(C)C)n2)CCCC3)cc1	-1	1	2	0	73*	27*	i
Cc1ccc(C2(C)NC(=O)N(CC(=O)NCCN3C(=O)S/C(=C\c4cccnc4)C3=O)C2=O)cc1 (centres undefined)	/	10	5	/	-2	/	/
CCOC(=O)CS(=O)(=O)CC(=O)Nc1ccc([N+](=O)[O-])cc1OC	-4	-4	-1	0	86*	90	i
Cc1cc(Br)c(NC(=O)CN2CCCC2)c(Br)c1	/	-6	-1	/	-1	/	/
Nc1cc(S(=O)(=O)O)cc2ccc(S(=O)(=O)O)cc12	/	6	0	/	4	/	/
